ELG1 DNA repair: ELG1-dependent DNA repair inhibition; Potency, µM (series often up to 46.1 µM), without a hit: at the top dose activity change, negative = inhibition, actives largely listed as inhibitors; hit rate 2.3% among 330,000; HEK293T ELG1-luciferase reporter, luminescence, 16 h; DNA damage induced by 5-fluorouridine; AID 504467; further: potency means the concentration at half of the fitted maximal effect; nearly all actives have a fitted effect of over 55% in size
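Step one: seed 2,000 cells per well. Step two: pin-transfer compound or DMSO alongside 5-fluorouridine. Step three: incubate 16 hr, 37 °C, 5% CO2. Step four: add ONE-Glo, wait 30 min, read luminescence.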
RORg inh: ROR gamma (mouse) transcription inhibition. P51450. Drosophila S2 Gal4-RORgamma UAS-luciferase reporter, 20 h. Potency, µM (doses to about 53.6 µM), without a hit: at the highest dose activity change, negative = inhibition, hits mostly inhibitors. hit rate 5.4% among 310,000. AID 2551; further: potency means the concentration at half of the fitted maximal effect; nearly all actives have a fitted effect of over 60% in size
Target sequence (P51450 whole entry, looked up, the tested form may be a part): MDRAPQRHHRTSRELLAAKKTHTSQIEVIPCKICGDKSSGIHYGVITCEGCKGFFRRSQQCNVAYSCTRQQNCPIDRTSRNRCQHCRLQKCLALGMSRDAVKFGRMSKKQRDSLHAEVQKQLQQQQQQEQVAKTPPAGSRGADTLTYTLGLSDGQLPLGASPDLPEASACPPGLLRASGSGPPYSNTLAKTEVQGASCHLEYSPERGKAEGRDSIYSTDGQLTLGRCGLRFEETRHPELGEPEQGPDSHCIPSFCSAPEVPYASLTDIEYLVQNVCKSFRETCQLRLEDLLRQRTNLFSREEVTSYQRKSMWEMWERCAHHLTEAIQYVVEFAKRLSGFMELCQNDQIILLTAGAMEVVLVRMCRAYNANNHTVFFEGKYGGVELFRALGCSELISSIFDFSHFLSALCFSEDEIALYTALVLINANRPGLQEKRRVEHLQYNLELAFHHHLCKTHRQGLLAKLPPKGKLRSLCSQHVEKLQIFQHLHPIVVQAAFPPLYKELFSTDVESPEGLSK
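Schneider cells (Drosophila), stable Gal4 DBD–ROR gamma + UAS-luc; 1 hr cmpd preincubation; Cu2+ induction 700 uM final; 20 hr ambient; luminescence.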
DT40 TDP1 no CPT: qHTS for Inhibitors of human tyrosyl-DNA phosphodiesterase 1 (TDP1): qHTS in cells in absence of CPT; DT40 Tdp1-/- hTDP1 cells, no CPT, ATP luminescence, 48 h; Potency, µM (highest dose often 46.2 µM), for inactives: at the highest dose activity change, negative = growth inhibition, hits mostly inhibitors; hit rate 15% among 420,000; AID 686978, 2013; further: potency means the concentration at half of the fitted maximal effect; nearly all actives have a fitted effect of over 55% in size
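Readout: luminescence from CellTiter-Glo after 30 min in the dark at RT. Cells: DT40 Tdp1-/- with stable hTDP1, 400/well. Exposure: compounds alone, ≥48 hr, 37 °C.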
TDP1 cell CPT: DT40-hTDP1 cell growth loss with CPT. hit rate 12% among 420,000. Potency, µM (top dose mostly 46.2 µM), for inactives: at the top dose activity change, negative = growth inhibition, actives largely listed as inhibitors. AID 686979. chicken DT40 Tdp1-/-;hTDP1 cells + 20 nM CPT, ATP luminescence, 48 h; further: potency means the concentration at half of the fitted maximal effect; nearly all actives have a fitted effect of over 55% in size
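Chicken DT40 Tdp1-/- cells stably complemented with human TDP1 were seeded at 400 cells/well in medium containing 20 nM camptothecin, exposed to pin-transferred compounds, and grown at 37 °C for at least 48 hr. Viability was read as ATP luminescence.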
IL1B secr inh: inhibitors of inflammasome signaling (IL-1 beta secretion); THP-1 LPS/ATP IL-1B secretion, AlphaLISA, 16 h; active compounds read low; activity change, % at 57.5 µM; hit rate 4.7% among 360,000; in the data active means activity change below about -50%; inconclusive means mostly about -30% to -49%
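THP-1 cells pretreated 1 hr with compounds (up to 57.5 uM final), then stimulated with LPS (250 ng/mL final) plus ATP (1.25 mM final); secreted IL-1B measured by AlphaLISA after 16 hr, decreased signal indicating inhibition.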
Gal4-VP16 FLuc: counter-screen for ROR gamma inhibitors: Gal4-VP16 reporter | Drosophila S2 Gal4-VP16 UAS-luciferase, luminescence, 20 h | Potency, µM (highest dose often 53.6 µM), for the others: top-dose activity, negative = inhibition, actives largely listed as inhibitors | hit rate 3.5% among 310,000 | AID 2546;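 further: Gal4-VP16 expression switched on by copper sulfate through the metallothionein promoter; potency means the concentration at half of the fitted maximal effect; nearly all actives have a fitted effect of over 50% in size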
Starred values were filed as active, the others as inactive; i = inactive; ? = inconclusive; . = not tested or not shown; [ ] = dose if it differs, or a comment. An excerpt weighted towards active compounds, which were near 21% of everything screened. Unless noted, the call rests on the fitted dose curve; in most records, active means well fitted curve in the direction sought with a large enough effect; inconclusive means small, poorly fitted or top-dose-only effect, or another doubt; inactive means no such curve, though single readings can be large; an effect the other way counts as inactive or inconclusive. On the % scale 0 is the no-effect control and ±100 the full control effect.

SMILES	ELG1 DNA repair	RORg inh	DT40 TDP1 no CPT	TDP1 cell CPT	IL1B secr inh	Gal4-VP16 FLuc
COc1ccccc1/C=C/C=N/n1c(-c2ccccc2)n[nH]c1=S	?	0.4µM*	21µM*	?	26	?
C=CCc1ccc(OCCOCCNCCOC)c(OC)c1	-1%	-18%	-11%	-6%	-20	-1%
CCN(CC)CCCCn1c(-c2ccccc2)nc2c(NCCOC)nc(C)nc21	.	-23%	.	.	.	-1%
CC1=C(c2ccc(F)cc2)S(=O)(=O)N=C1N1CCC(C(=O)NCCc2ccccc2)CC1	.	.	0%	15%	.	.
FC(F)(F)c1nc2ccccc2nc1N/N=C\c1ccccc1	26%	3.5µM*	18µM*	21µM*	11	13µM*
S=c1[nH]cnc2sc(-c3ccccc3)cc12	?	1.4µM*	?	-20%	-1	4.5µM*
Cc1ccc(-c2nc(CS(=O)CC(=O)NC3CCCC(C)C3C)c(C)o2)cc1 (stereo not drawn)	-13%	-16%	11%	-17%	-54*	0%
CCCCNC(=O)C1C(c2ccc(OC)cc2)=Nc2ccccc2N1C(=O)c1ccncc1 (stereo not drawn)	.	.	21µM*	23µM*	-8	.
Cc1csc(NC(=O)CN2C(=O)COc3ccc(Cl)cc32)n1	?	.	-28%	-15%	1	.
S=c1[nH]nc(-c2ccc(Cl)cc2Cl)n1-c1ccccc1	?	11%[1.91 µM]	-18%	1%	-10	?
O=C(Nc1nc(-c2ccccc2)cs1)c1cccnc1	-4%	13%	?	?	-19	14%
COc1ccccc1CNC(=O)COC(=O)COc1ccccc1F	21%	.	5%	-21%	-6	.
Cc1ccccc1NC(=O)NCCCCc1ccccc1	23%	0%	?	?	?	24%
COc1ccc(NC(=O)C[C@H]2C(=O)N(C3CCCCC3)C[C@@H]2CSC)cc1	.	.	?	-12%	-4	.
CCN(c1ccccc1C)S(=O)(=O)c1nnc(NC(=O)c2ccccc2C)s1	.	.	18µM*	?	.	.
C=Cc1cccc(NC(=O)c2ccc(NC(=O)c3ccco3)cc2)c1	-8%	?	6.5µM*	15µM*	-10	17%
C[C@@H]1CCCCO[C@@H](CN(C)C(=O)Cc2ccccc2)[C@@H](C)CN([C@H](C)CO)C(=O)c2cc(NC(=O)C3CCCCC3)ccc2O1	.	.	-6%	?	-21	.
O=C(NCc1ccccc1F)c1ccc(CN2CC(=O)N3CCCCC3C2=O)cc1 (stereo not drawn)	.	.	-6%	-7%	.	.
CC(C)Cc1nn2c(=O)cc(COC(=O)c3ccc(NC(=O)CCc4ccccc4)cc3)nc2s1	.	.	-21%	1%	.	.
C/C=C/c1ccc(OCC(O)CNCCc2ccc(OC)cc2)c(OC)c1 (stereo not drawn)	-1%	-1%	?	?	?	2%
C[C@]12c3[nH]c4ccc(Cl)cc4c3CCN1C(=O)[C@@H](CC(=O)NCc1ccco1)C[C@@H]2C(=O)N1CCOCC1	-11%	.	21µM*	18µM*	-3	.
COc1cc2oc(=O)cc(-c3ccc(-c4ccc(N(C)C)cc4)cc3)c2c(OC)c1OC	-25%	?	?	?	13	-19%
COCCN(C(=O)C(C)C)c1nnc(-c2ccc(C)cc2)s1	?	0%	?	?	-22	-10%
Cc1ccc(OCc2ccc(C(=O)NCc3cccnc3)cc2)cc1C	23%	-28%	5.2µM*	3.3µM*	-54*	-9%[10 µM]
O=C(CCCSc1ccccc1)Nc1ccc(Cl)c(S(=O)(=O)N2CCOCC2)c1	?	.	18µM*	16µM*	-3	.
SMILES	ELG1 DNA repair	RORg inh	DT40 TDP1 no CPT	TDP1 cell CPT	IL1B secr inh	Gal4-VP16 FLuc
CCCN1C2CCCC1CC(NC(=O)C1CCCCC1)C2 (stereo not drawn)	-2%	-29%	0%	0%	21	-2%
O=C(CNC(=O)c1cccc(F)c1)N/N=C/c1cc(Br)ccc1OC(=O)/C=C/c1ccco1	4%	3.5µM*	3.7µM*	7.3µM*	191	7.9µM*
O=C(Cc1coc2ccc3ccccc3c12)NCc1ccccc1	-9%	0%	?	?	13	12%
Cc1cccc(-c2n[nH]c(=S)n2/N=C/c2ccc(C)o2)c1	-1%	?	4%	-2%	43	11µM*
O=C(NC(=S)Nc1ccc2c(c1)OCO2)c1ccc(Cl)cc1	?	5µM*	?	?	20	5.6µM*
COc1ccc(NC(=O)c2oc3ccccc3c2C)cn1	-2%	-17%	-12%	?	34	6%
CC(C)c1ccc(/C=C2\SC(=S)N(CCC(=O)NCCCn3ccnc3)C2=O)cc1	?	-33%	?	?	-11	?
Cc1nc2c(-c3ccccc3)c(C)nn2c(C)c1CCC(=O)N1CCN(c2ccccc2)CC1	.	.	?	-3%	.	.
CCc1c(-c2cccc(Br)c2)ncn1Cc1cccc(-c2ccccc2)c1	.	.	23µM*	?	-95*	.
O=C(Nc1nnc(-c2ccc(F)cc2)s1)Nc1ccccc1F	2%	4%	-2%	-1%	22	-14%
O=C(c1cccs1)N1CCCC(N2CCN(c3cccc(C(F)(F)F)c3)CC2)C1 (stereo not drawn)	-18%	?	?	?	i	-7%
CC(=O)Nc1nonc1-c1nnc(SCC(=O)Nc2ccc(C)c(Cl)c2)n1-c1ccccc1	.	.	16µM*	?	.	.
S=C(Nc1ccccc1)c1nc2ccccc2s1	?	1.1µM*	?	?	22	0.71µM*
COc1ccc(/C(C)=N/Nc2nccnc2Cl)cc1	?	.	-9%	-16%	-52*	.
Cc1ccc(S(=O)(=O)N2C[C@@H]3[C@H]4CC[C@H](C4)[C@@H]3[C@@H](C)[C@@H]2c2cn(Cc3ccccc3)c3ccc(F)cc23)cc1	-5%	.	21µM*	21µM*	-7	.
CCC/C=C/c1ccc(CN2C(C(C)C)C(=O)N(Cc3cn(Cc4ccco4)nn3)CCS2(=O)=O)cc1 (stereo not drawn)	.	.	23µM*	?	?	.
CCCSS/C(CCO)=C(\C)N(C=O)Cc1cnc(C)nc1N	.	.	3µM*	5.3µM*	.	.
Cc1ccc(S(=O)(=O)N2[C@H](CC(=O)c3cccs3)OC[C@@H]2C(C)C)cc1	.	.	18µM*	?	30	.

Assay outcomes: PubChem BioAssay, National Center for Advancing Translational Sciences (NCATS)
